Reference: PubChem BioAssay (EPA / NIEHS)
Results filed as inconclusive are left out. Calls of active or inactive are those of the source. The calls were made as follows, unless noted: active = hit-call score of the fitted dose curve at least 0.9, where 1 is the maximum; inactive = score below 0.9.

Tests used:
[1] = read-out: Monocyte Chemoattractant Protein-1 (MCP1), CCL2 (gene 6347); test: BSK_LPS_MCP1: BioMAP Diversity Plus: LPS Assay for Monocyte Chemoattractant Protein-1 (MCP1) Biomarker Activity (AID 2283081); conditions: primary human HUVEC with PBMC; actives raise or lower the signal
Summary of the method: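 ELISA read-out of MCP-1 after 24 h chemical dosing of a human umbilical vein endothelial cell/peripheral blood mononuclear cell co-culture stimulated with LPS. Gain or loss of signal fitted relative to DMSO controls.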

[2] = BSK_LPS_PGE2: BioMAP Diversity Plus: LPS Assay for Prostaglandin E2 (PGE2) Biomarker Activity (AID 2283082); conditions: primary human HUVEC with PBMC; actives raise or lower the signal
Summary of the method: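 Endpoint derived from bidirectional curve fitting versus DMSO of ELISA-measured PGE2 in LPS-stimulated human primary vascular co-culture (HUVEC with PBMC) harvested at 24 h.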

[3] = read-out: Macrophage colony-stimulating factor (MCSF), CSF1 (gene 1435); test: BSK_LPS_MCSF: BioMAP Diversity Plus: LPS Assay for Macrophage colony-stimulating factor (MCSF) Biomarker Activity (AID 2283083); conditions: primary human HUVEC with PBMC; actives raise or lower the signal
Summary of the method: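 HUVEC + PBMC co-culture (human primary), 24 h post-dose; M-CSF by ELISA; gain/loss of signal fitted bidirectionally vs DMSO baseline.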

[4] = read-out: Tissue Factor, F3 (gene 2152); test: BSK_LPS_TissueFactor: BioMAP Diversity Plus: LPS Assay for Tissue Factor Biomarker Activity (AID 2283084); conditions: primary human HUVEC with PBMC; actives raise or lower the signal
Summary of the method: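 HUVEC/PBMC co-culture, LPS-activated; CD142 ELISA read 24 h post-dose; bidirectional curve fit vs DMSO negative control.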

[5] = read-out: Tumor necrosis factor (Homo sapiens) (UniProt P01375); test: BSK_LPS_TNFa: BioMAP Diversity Plus: LPS Assay for Tumour Necrosis Factor alpha (TNFa) Biomarker Activity (AID 2283085); conditions: primary human HUVEC with PBMC; actives raise or lower the signal
Summary of the method: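 Primary human vascular co-culture of HUVEC and PBMC; TNFa ELISA 24 h after treatment, analysed as increase or decrease relative to DMSO control.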

[6] = read-out: Vascular cell adhesion molecule 1 (VCAM1), VCAM1 (gene 7412); test: BSK_LPS_VCAM1: BioMAP Diversity Plus: LPS Assay for Vascular cell adhesion molecule 1 (VCAM1) Biomarker Activity (AID 2283086); conditions: primary human HUVEC with PBMC; actives raise or lower the signal
Summary of the method: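 Primary human vascular co-culture (umbilical vein endothelium plus PBMC) stimulated with LPS received chemical; 24 h later VCAM-1 was read by ELISA. Overt cytotoxicity was assessed by sulforhodamine B staining of parallel cultures at the same time point.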

CD38, CD38 (gene 952) = test: BSK_SAg_CD38: BioMAP Diversity Plus: SAg Assay for CD38 Biomarker Activity (AID 2283087); conditions: primary human HUVEC with PBMC; actives raise or lower the signal
Summary of the method: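 Fluorescence ELISA of cell-surface CD38 served as the read-out, with either increase or decrease fitted against DMSO controls. Cells were a human umbilical vein endothelium plus PBMC co-culture under SEB/TSST-1 stimulation, measured 24 h after dosing.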

CD40, CD40 (gene 958) = test: BSK_SAg_CD40: BioMAP Diversity Plus: SAg Assay for CD40 Biomarker Activity (AID 2283088); conditions: primary human HUVEC with PBMC; actives raise or lower the signal
Summary of the method: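 HUVEC/PBMC co-culture, 24 h post-dose; CD40 by ELISA, fluorescence intensity; bidirectional fit vs DMSO negative control.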

CD69, CD69 (gene 969) = test: BSK_SAg_CD69: BioMAP Diversity Plus: SAg Assay for CD69 Biomarker Activity (AID 2283089); conditions: primary human HUVEC with PBMC; actives raise or lower the signal;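 as to AC50: cell surface CD69 protein quantified by ELISA with fluorescence detection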
Summary of the method: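 HUVEC co-cultured with PBMC were dosed with chemical, and CD69 was measured by ELISA with fluorescence read-out 24 h later. Bidirectional curve fitting used DMSO as negative control and activity baseline.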

[7] = read-out: Monocyte Chemoattractant Protein-1 (MCP1), CCL2 (gene 6347); test: BSK_SAg_MCP1: BioMAP Diversity Plus: SAg Assay for Monocyte Chemoattractant Protein-1 (MCP1) Biomarker Activity (AID 2283090); conditions: primary human HUVEC with PBMC; actives raise or lower the signal
Summary of the method: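 MCP-1 levels in the endothelial–PBMC SAg co-culture were quantified by ELISA at 24 h post-dosing; both increases and decreases versus DMSO scored. Cytotoxicity monitored by SRB total protein in parallel cultures.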

[8] = read-out: E-selectin (Homo sapiens) (UniProt P16581); test: BSK_SAg_Eselectin: BioMAP Diversity Plus: SAg Assay for Eselectin Biomarker Activity (AID 2283091); conditions: primary human HUVEC with PBMC; actives raise or lower the signal
Summary of the method: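 E-selectin ELISA readout at 24 h post-dosing in human umbilical vein endothelial cell/PBMC co-culture; gain or loss of signal fitted relative to DMSO baseline.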

[9] = read-out: Monokine induced gamma interferon (MIG), CXCL9 (gene 4283); test: BSK_SAg_MIG: BioMAP Diversity Plus: SAg Assay for Monokine induced gamma interferon (MIG) Biomarker Activity (AID 2283092); conditions: primary human HUVEC with PBMC; actives raise or lower the signal
Summary of the method: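 HUVEC plus human PBMC co-culture, chemicals dosed and MIG (CXCL9) quantified by ELISA at 24 h. Bidirectional curve fitting against DMSO as negative control and baseline, so both gain and loss of signal count as activity.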

[10] = BSK_SAg_PBMCCytotoxicity: PBMC Cytotoxicity Assessment in the BioMAP Diversity Plus: SAg Assay (AID 2283093); conditions: primary human HUVEC with PBMC;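 also: PBMC viability measured as Alamar Blue reduction fluorescence at 546/580 nm; fitted both ways against DMSO so a hit may be loss or gain of signal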
Summary of the method: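 Compound added to 75,000 PBMC/well for 1 h; SEB and TSST-1 then added at 20 ng/mL final each; 90 h incubation; Alamar Blue 6 h; read 546/580 nm ex/em. Activity fitted bidirectionally relative to DMSO baseline.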

[11] = read-out: Interleukin-8 (IL8), CXCL8 (gene 3576); test: BSK_SAg_IL8: BioMAP Diversity Plus: SAg Assay for Interleukin-8 (IL8) Biomarker Activity (AID 2283094); conditions: primary human HUVEC with PBMC; actives raise or lower the signal
Summary of the method: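 In this co-culture of human umbilical vein endothelium with peripheral blood mononuclear cells, IL-8 is assayed by ELISA at 24 h. DMSO serves as baseline for bidirectional curve fitting.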

[12] = BSK_SAg_Proliferation: Cell Proliferation Assessment in the BioMAP Diversity Plus: SAg Assay (AID 2283095); conditions: primary human HUVEC with PBMC;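 also: relative cell number as total protein by SRB absorbance in sub-confluent culture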
Summary of the method: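 Readout is SRB-stained protein (560 nm) in a primary human HUVEC and PBMC co-culture; sub-confluent cultures are read at 96 h. Activity is fitted bidirectionally using DMSO as baseline.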

[13] = BSK_SAg_SRB: Viability Assessment in the BioMAP Diversity Plus: SAg Assay (AID 2283096); conditions: primary human HUVEC with PBMC;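 also: cells read one day after compound addition; hits may be either gain or loss of signal compared with DMSO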
Summary of the method: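 Total protein by sulforhodamine B staining, 24 h after dosing, in HUVEC–PBMC co-culture; DMSO-referenced bidirectional fitting.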

[14] = molecular target: human CYP2A6, CYP2A6 (gene 1548) (UniProt P11509); test: NVS_ADME_hCYP2A6: NovaScreen (NVS) CYP450-related Enzyme Activity (ADME) Assay for human CYP2A6 (AID 2283099; active = hit-call score of the fitted dose curve at least 0.9, where 1 is the maximum)
Sequence of human CYP2A6, CYP2A6 (gene 1548) (P11509 whole entry, looked up): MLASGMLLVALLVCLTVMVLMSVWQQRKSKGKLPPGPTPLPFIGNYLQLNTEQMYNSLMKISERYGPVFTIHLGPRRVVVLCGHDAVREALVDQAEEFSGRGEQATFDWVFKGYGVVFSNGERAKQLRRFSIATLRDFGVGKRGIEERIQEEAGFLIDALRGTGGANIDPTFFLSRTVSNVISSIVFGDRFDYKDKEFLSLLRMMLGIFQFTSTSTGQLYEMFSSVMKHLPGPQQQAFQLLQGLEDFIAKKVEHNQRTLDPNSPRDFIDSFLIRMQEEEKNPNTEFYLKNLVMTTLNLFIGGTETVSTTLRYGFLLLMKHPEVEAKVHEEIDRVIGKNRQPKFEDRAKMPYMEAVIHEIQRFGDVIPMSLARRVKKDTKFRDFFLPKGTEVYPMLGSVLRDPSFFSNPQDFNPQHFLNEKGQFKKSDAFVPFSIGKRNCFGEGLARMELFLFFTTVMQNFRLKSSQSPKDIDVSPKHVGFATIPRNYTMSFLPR
Summary of the method: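 Insect-cell-expressed human CYP2A6 enzyme activity measured by fluorescence intensity 0.5 hour post-dosing. Compounds screened at 10 uM in duplicate, then hits tested singly in concentration series (max 20 uM); acetonitrile baseline.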

[15] = molecular target: human CYP2B6, CYP2B6 (gene 1555) (UniProt P20813); test: NVS_ADME_hCYP2B6: NovaScreen (NVS) CYP450-related Enzyme Activity (ADME) Assay for human CYP2B6 (AID 2283101; active = hit-call score of the fitted dose curve at least 0.9, where 1 is the maximum)
Sequence of human CYP2B6, CYP2B6 (gene 1555) (P20813 whole entry, looked up): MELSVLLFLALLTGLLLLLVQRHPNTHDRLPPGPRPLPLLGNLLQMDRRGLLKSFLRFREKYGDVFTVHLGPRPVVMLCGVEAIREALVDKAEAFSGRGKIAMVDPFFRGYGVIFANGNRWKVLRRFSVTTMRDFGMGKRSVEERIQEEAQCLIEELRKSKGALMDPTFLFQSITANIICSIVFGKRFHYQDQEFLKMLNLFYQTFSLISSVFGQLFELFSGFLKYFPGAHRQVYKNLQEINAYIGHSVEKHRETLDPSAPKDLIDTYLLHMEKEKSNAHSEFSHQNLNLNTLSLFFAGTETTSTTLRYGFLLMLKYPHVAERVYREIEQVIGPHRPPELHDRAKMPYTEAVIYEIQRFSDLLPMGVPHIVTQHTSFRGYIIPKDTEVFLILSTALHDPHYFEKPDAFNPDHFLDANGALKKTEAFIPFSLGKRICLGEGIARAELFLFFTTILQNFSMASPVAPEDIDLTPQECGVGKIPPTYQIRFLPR
Summary of the method: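 Recombinant human CYP2B6 with fluorogenic substrate, read by fluorescence intensity 1 h after dosing. Primary screen in duplicate at 10 uM, actives followed in concentration series; signal loss relative to acetonitrile control.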

Measured: AC50

Sequence of Tumor necrosis factor (Homo sapiens) (P01375 whole entry, looked up): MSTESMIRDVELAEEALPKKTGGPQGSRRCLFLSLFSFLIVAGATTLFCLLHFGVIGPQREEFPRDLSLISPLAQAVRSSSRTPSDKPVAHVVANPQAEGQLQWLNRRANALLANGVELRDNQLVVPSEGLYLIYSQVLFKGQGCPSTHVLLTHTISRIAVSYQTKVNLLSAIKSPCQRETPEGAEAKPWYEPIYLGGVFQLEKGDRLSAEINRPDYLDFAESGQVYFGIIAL
Sequence of E-selectin (Homo sapiens) (P16581 whole entry, looked up): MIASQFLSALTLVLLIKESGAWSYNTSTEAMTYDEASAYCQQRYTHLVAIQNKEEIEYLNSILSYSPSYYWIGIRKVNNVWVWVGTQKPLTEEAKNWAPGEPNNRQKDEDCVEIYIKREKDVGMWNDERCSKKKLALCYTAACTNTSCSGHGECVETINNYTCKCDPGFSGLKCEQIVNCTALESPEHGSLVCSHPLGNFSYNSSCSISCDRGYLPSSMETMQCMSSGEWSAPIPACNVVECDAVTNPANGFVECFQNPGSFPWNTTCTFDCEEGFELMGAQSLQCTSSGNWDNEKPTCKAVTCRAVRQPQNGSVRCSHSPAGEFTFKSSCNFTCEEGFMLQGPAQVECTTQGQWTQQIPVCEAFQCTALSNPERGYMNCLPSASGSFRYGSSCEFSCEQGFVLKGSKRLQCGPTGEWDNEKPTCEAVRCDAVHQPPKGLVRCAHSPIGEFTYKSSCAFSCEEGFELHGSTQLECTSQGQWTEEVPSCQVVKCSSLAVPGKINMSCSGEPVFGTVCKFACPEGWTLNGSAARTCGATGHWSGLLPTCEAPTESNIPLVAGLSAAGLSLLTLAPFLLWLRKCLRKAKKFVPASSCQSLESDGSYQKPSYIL

CCCCC(CC)CO (stereo not given)
inactive: [1] | [2] | [3] | [4] | [5] | [6] | CD38, CD38 (gene 952) | CD40, CD40 (gene 958) | CD69, CD69 (gene 969) | [7] | [8] | [9] | [10] | [11] | [12] | [13]

NC1CCCCC1
inactive: [1] | [2] | [3] | [4] | [5] | [6] | CD38, CD38 (gene 952) | CD40, CD40 (gene 958) | CD69, CD69 (gene 969) | [7] | [8] | [9] | [10] | [11] | [12] | [13] | [14] | [15]

CCCCc1nc2cccnc2n1Cc1ccc(-c2ccccc2-c2nnn[nH]2)cc1
inactive: [1] | [2] | [3] | [4] | [5] | [6] | CD38, CD38 (gene 952) | CD40, CD40 (gene 958) | CD69, CD69 (gene 969) | [7] | [8] | [9] | [10] | [11] | [12] | [13]

CN(C)CCCN(C)CCCN(C)C
inactive: [1] | [2] | [3] | [4] | [5] | [6] | CD38, CD38 (gene 952) | CD40, CD40 (gene 958) | CD69, CD69 (gene 969) | [7] | [8] | [9] | [10] | [11] | [12] | [13]

CN(C)C(=O)NC1(c2ccccc2)CCN(CC[C@@]2(c3ccc(F)c(F)c3)CN(C(=O)c3ccccc3)CCO2)CC1
inactive: [1] | [2] | [3] | [4] | [5] | [6] | CD38, CD38 (gene 952) | CD40, CD40 (gene 958) | CD69, CD69 (gene 969) | [7] | [8] | [9] | [10] | [11] | [13]
active: [12] 26.1 µM

Cc1cn([C@H]2C=C[C@@H](CO)O2)c(=O)[nH]c1=O
inactive: [1] | [2] | [3] | [4] | [5] | [6] | CD38, CD38 (gene 952) | CD40, CD40 (gene 958) | CD69, CD69 (gene 969) | [7] | [8] | [9] | [10] | [11] | [13]

O=C1OC(c2ccc(O)cc2)(c2ccc(O)cc2)c2ccccc21
active: [3] 31.1 µM | [5] 20 µM | [6] 30.7 µM | CD38, CD38 (gene 952) 28.7 µM | CD40, CD40 (gene 958) 29 µM | CD69, CD69 (gene 969) 20 µM | [7] 23 µM | [8] 23.8 µM | [9] 36.8 µM | [11] 20 µM | [12] 29.3 µM
inactive: [1] | [2] | [4] | [10] | [13] | [14] | [15]
